Inconclusive results are not listed. Calls of active or inactive are those of the source. The call rests on the fitted dose curve; in most records, active means well fitted cell-killing curve with a large enough effect in the repeat runs; inconclusive means weak or mixed curves, or effect the other way; inactive means no such curve, though single readings can be large or run the other way.
On the % scale 0 is the no-effect control and ±100 the full control effect.

This test is described as follows: qHTS assay to identify small molecule antagonists of the retinoid-related orphan receptor gamma (ROR-gamma) signaling pathway - cell viability counter screen (AID 1159520). Further: nearly all actives have a fitted effect of over 50% in size. As to conditions: Tet-on RORgamma CHO cells viability, ATP luminescence, 16 h; series mostly up to 92.4 µM. An excerpt:
U.S. Tox21 Program National Center for Advancing Translational Sciences [NCATS] NIH Chemical Genomics Center [NCGC] U.S. Environmental Protection Agency [EPA] National Institutes of Environmental Health Sciences [NIEHS] National Toxicology Program [NTP] U.S. Food and Drug Administration [FDA] Tox21 Assay Overview: Nuclear steroid hormone receptors are involved in many biological processes including inflammatory responses, cell proliferation, and apoptosis. Environmental factors or compounds disrupting these nuclear receptor pathways and gene expression may promote susceptibility to immunotoxicants and autoimmune diseases. One important group of these expression factors are the retinoid-related orphan receptors. To assess compounds that may interfere with the retinoid-related orphan receptor gamma (ROR-gamma) transcription factor, a cell-based luciferase assay was used. The CHO cell-based assay utilizes a TET-inducible ROR expression factor and ROR response element-LUC reporter gene. Reporter gene activity was induced using Doxycycline Hyclate and measured after 16 hr incubation. Tet-on ROR gamma CHO cells were used to screen against the Tox21 10K compound library for cytotoxicity by measuring the viability of the cells based on the quantitation of the ATP.
Tox21 Assay Protocol Summary: Tet-on ROR gamma CHO cells were dispensed at 1,000 cells in 4 uL of culture medium per well into white wall/solid bottom 1536-well plates using a Multidrop Combi (Thermo Scientific, Waltham, MA) dispenser. Following incubation at 37 C and 5% CO2 for 4 hr, 23 nL of compounds dissolved in DMSO, positive controls or DMSO only were transferred by a Pintool station (Kalypsys, San Diego, CA) and after 2 hr incubation at 37 C, one ul of 1 uM (final concentration) of Doxycycline Hyclate was added to all the wells by using a Flying Reagent Dispenser (FRD) (Aurora Discovery, San Diego, CA). After 16 hr incubation at 37 C and 5% CO2, 5 uL of CellTiter-Glo reagent (Promega Corporation, Madison, WI) was added to each assay plate using FRD. After 30 min incubation at room temperature, luminescence was quantified on a ViewLux plate reader (Perkin Elmer, Waltham, MA).
Background: Quantitative high-throughput screening tests each substance at several concentrations.
In the case of `CCOc1ccc2nc(S(N)(=O)=O)sc2c1`, the result was inactive.

Regarding `CCOC(=O)OC(C)OC1=C(C(=O)Nc2ccccn2)N(C)S(=O)(=O)c2ccccc21` (stereo not given), the molecule was called inactive.

As for `COc1ccccc1OCC1CNC(=O)O1` (stereo not given), the molecule was classed as inactive.

Regarding `CC(=O)OCC(=O)[C@@]1(O)[C@H](C)C[C@H]2[C@@H]3CCC4=CC(=O)C=C[C@]4(C)[C@@]3(F)[C@@H](O)C[C@@]21C`, the molecule was called inactive.

For `CCCC(C)C(=O)OCC` (stereo not given), the molecule was classed as inactive.

Consider `CCCO[Si](OCCC)(OCCC)OCCC`, for which the result was inactive.

For `CC(=O)C1CCCCC1=O` (stereo not given), the result was inactive.

In the case of `CC1(C)OC[C@@H](COC(=O)CCc2ccc(OC[C@@H](O)CNCCNC(=O)N3CCOCC3)cc2)O1`, the molecule was called inactive.

In the case of `O=C(O)CCSCCC(=O)O`, the molecule was called inactive.

Consider `c1ccc2sc(SN3CCOCC3)nc2c1`, for which the molecule was classed as inactive.

As for `O=[N+]([O-])c1ccc(/C=N\O)o1`, the outcome was inactive.

In the case of `O=C(c1ccccc1O)c1ccccc1O`, the call was inactive.

Regarding `CCN1CCOCC1`, the outcome was inactive.

For the molecule `Nc1ccn([C@@H]2O[C@H](CO)[C@@H](O)[C@@H]2O)c(=O)n1`, the molecule was classed as inactive.

Turning to `CCCCCC(=O)OCCc1ccccc1`, the call was inactive.

For `C=COCC1CCC(COC=C)CC1` (stereo not given), the call was inactive.

As to `C[N+](C)(CCOc1ccccc1)Cc1cccs1`, the call was inactive.

For the molecule `CCCCCCCCCCCCSC`, the call was inactive.

For the molecule `CCOc1c(N2CCOCC2)cnn(C)c1=O`, the outcome was inactive.

For the molecule `CCOC(=O)C1=NOC(c2ccccc2)(c2ccccc2)C1`, the molecule was called inactive.

In the case of `C=CC(C)(CCC=C(C)C)OC(=O)CC` (stereo not given), the molecule was classed as inactive.

As to `CC(=O)c1ccc2ccccc2c1`, the molecule was classed as inactive.

Consider `CO[C@@]1(NC(=O)C(C(=O)O)c2ccc(O)cc2)C(=O)N2C(C(=O)O)=C(CSc3nnnn3C)CO[C@@H]21` (stereo not given in full), for which the molecule was called inactive.

For the molecule `CCOC(=O)COC(=O)c1ccccc1C(=O)OCC`, the result was inactive.

On to `Cc1ncc([C@@H](CCCCCCc2ccc3c(n2)NCCC3)CC(=O)O)cn1`, for which the molecule was called inactive.

As for `CC[N+](CC)(CC(=O)Nc1c(C)cccc1C)Cc1ccccc1` (tested in a mixture with another compound), the outcome was inactive.

For `CCOc1ccccc1OCC`, the call was inactive.

With `CC(N)C12CC3CC(CC(C3)C1)C2` (stereo not given), the molecule was classed as inactive.

In the case of `C[C@@H]1C[C@H]2[C@@H]3C[C@H](F)C4=CC(=O)C(Cl)=C[C@]4(C)[C@@]3(F)[C@@H](O)C[C@]2(C)[C@@]1(O)C(=O)CO`, the result was inactive.

On to `CCCCc1ccc2c(n1)[C@@H](c1ccc(OC)cc1C[C@H](C)C(=O)O)[C@H](C(=O)O)[C@H]2c1ccc2c(c1)OCO2`, for which the outcome was inactive.

For `CN(C)[C@@H]1C(=O)C(C(=O)NCN2CCCC2)=C(O)[C@@]2(O)C(=O)C3=C(O)c4c(O)cccc4[C@@](C)(O)C3C[C@@H]12` (stereo not given in full), the molecule was classed as inactive.

On to `CC12CCC(C(=O)C1=O)C2(C)C` (stereo not given), for which the result was inactive.

For `O=S(=O)(O)c1cccc(S(=O)(=O)O)c1`, the call was inactive.

For the molecule `NO`, the result was inactive.

`CN(C)CCN(C)CCN(C)C`: the molecule was classed as inactive.

Turning to `CC[N+](C)(CC)CCOC(=O)C1c2ccccc2Oc2ccccc21`, the outcome was inactive.

Consider `CCOC(=O)C(=O)CCCCCCl`, for which the call was inactive.

With `CCCCCCCCCCOc1cc2c(=O)c(C(=O)OCC)c[nH]c2cc1OCC`, the activity, negative = cytotoxicity was 2.58% [at 8.39 µM] (inactive).

Regarding `CCOC(=O)c1ccccc1`, the molecule was classed as inactive.

Take `CCN(Cc1ccccc1)c1ccccc1`: the outcome was inactive.

Source of the values: PubChem BioAssay (Tox21).
